Data taken from PubChem BioAssay (NCATS).
Inconclusive results are not listed. Where a call stands in place of a potency, no number is given. Unmarked numbers belong to inactive results. Calls of active or inactive are those of the source. Unless noted, calls come from the whole dose curve; as a rule, active = well fitted curve in the direction sought with a large enough effect; inconclusive = small, poorly fitted or top-dose-only effect, or another doubt; inactive = no such curve, though single readings can be large; an effect the other way counts as inactive or inconclusive.

Assays:
[1] = target: Voltage-gated inwardly rectifying potassium channel KCNH2 (Homo sapiens) (UniProt Q12809); assay: qHTS Assay for Small Molecule Inhibitors of the Human hERG Channel Activity (AID 588834);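 note: lower thallium flux fluorescence means stronger hERG block; nearly all actives have a fitted effect of over 50% in size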; note: potency is the fitted concentration of half-maximal effect
Voltage-gated inwardly rectifying potassium channel KCNH2 (Homo sapiens), sequence (Q12809 whole entry, looked up): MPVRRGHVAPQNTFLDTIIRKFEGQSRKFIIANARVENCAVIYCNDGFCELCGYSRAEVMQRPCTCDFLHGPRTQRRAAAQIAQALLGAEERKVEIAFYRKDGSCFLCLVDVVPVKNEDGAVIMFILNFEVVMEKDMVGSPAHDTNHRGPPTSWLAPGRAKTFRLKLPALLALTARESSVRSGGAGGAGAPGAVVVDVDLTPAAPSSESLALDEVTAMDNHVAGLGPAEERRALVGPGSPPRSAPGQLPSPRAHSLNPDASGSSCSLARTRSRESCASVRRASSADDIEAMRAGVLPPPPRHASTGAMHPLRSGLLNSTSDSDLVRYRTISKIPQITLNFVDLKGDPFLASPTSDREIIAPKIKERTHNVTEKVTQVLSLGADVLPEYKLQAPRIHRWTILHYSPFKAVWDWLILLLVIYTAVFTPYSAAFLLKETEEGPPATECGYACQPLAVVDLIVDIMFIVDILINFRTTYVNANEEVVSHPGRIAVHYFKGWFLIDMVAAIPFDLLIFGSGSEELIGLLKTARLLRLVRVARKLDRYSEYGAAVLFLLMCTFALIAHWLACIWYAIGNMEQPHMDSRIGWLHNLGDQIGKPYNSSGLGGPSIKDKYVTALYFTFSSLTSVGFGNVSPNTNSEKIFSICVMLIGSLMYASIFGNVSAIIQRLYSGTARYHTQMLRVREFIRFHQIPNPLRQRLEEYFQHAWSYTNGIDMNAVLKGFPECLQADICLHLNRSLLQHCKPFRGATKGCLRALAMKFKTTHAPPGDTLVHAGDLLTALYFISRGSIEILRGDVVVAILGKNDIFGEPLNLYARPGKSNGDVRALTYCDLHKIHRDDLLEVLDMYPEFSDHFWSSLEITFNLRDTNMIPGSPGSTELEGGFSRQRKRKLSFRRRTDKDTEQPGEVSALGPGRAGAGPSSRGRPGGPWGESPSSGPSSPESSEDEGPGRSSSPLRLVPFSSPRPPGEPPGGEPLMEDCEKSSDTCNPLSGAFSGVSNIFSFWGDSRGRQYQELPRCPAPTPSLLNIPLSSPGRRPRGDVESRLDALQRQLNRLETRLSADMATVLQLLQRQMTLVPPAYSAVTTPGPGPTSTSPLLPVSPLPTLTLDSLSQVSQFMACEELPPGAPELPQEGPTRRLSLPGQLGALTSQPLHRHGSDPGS
Procedure, shortened: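 Measured: FluxOR fluorescence after thallium stimulation in U2OS cells transduced with hERG by baculovirus. Compounds pre-incubated around 10 min; medium Opti-MEM with 2% FCS. AC50 from Hill equation.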

[2] = target: Luciferin 4-monooxygenase (Photinus pyralis) (UniProt P08659); assay: Biochemical firefly luciferase enzyme assay for NPC (AID 624030);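 note: purified P. pyralis luciferase at 10 nM with luciferin and ATP substrate; series mostly up to about 59 µM; nearly all actives have a fitted effect of over 70% in size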
Luciferin 4-monooxygenase (Photinus pyralis), sequence (P08659 whole entry, looked up): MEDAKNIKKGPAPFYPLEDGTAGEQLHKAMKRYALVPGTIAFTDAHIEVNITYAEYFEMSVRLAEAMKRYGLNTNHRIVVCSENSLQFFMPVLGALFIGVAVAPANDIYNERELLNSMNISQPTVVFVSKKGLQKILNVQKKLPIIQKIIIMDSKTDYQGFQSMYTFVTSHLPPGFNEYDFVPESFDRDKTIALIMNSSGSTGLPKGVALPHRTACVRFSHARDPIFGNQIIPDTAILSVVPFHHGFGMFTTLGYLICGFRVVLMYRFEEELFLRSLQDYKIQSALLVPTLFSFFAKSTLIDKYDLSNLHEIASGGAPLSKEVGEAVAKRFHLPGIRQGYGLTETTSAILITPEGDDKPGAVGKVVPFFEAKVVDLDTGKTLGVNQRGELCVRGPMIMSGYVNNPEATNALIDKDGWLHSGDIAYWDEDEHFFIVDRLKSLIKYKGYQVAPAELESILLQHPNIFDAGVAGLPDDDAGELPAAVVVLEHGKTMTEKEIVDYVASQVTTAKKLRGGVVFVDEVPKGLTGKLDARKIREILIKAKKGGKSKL
Procedure, shortened: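 Direct inhibition of firefly luciferase enzyme (10 nM final, 50 mM Tris Acetate) assessed by luminescence within 5 minutes. Percent activity scaled between DMSO and PTC124 positive control, with concentration-effect curves classified by fit quality and response.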

[3] = S16 Schwann cell PMP22 intronic element firefly luciferase assay (AID 624032); note: nearly all actives have a fitted effect of over 30% in size; note: potency is the fitted concentration of half-maximal effect
Procedure, shortened: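 Luciferase reporter of PMP22 intronic-element expression in stably transfected S16 rat Schwann cells, read by ONE-Glo luminescence after 24 h compound exposure at 37 C. Activity scaled between DMSO (0%) and positive-control PTC124; concentration-effect curves quality-classified.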

[4] = S16 Schwann cell PMP22 intronic element beta-lactamase assay (AID 624044; calls by dose curve; note: nearly all actives have a fitted effect of over 15% in size; note: potency is the fitted concentration of half-maximal effect)
Procedure, shortened: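 Rat S16 Schwann cells with beta-Lac driven by a PMP22 intronic element, compound-treated 24 h at 37 °C. LiveBLAzer FRET B/G read: 460 nm normalized to potassium clavulanate vs DMSO; 535 nm FRET as viability; concentration-effect curves classified.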

[5] = S16 Schwann cell viability assay (CellTiter-Glo assay) (AID 624031);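 note: cellular ATP luminescence as a viability measure; series mostly up to about 58 µM; nearly all actives have a fitted effect of over 70% in size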
Procedure, shortened: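 Native S16 rat Schwann cells in DMEM/10% FBS without phenol red were incubated overnight, then exposed to compounds for 24 h at 37 °C/5% CO2. Viability was read as ATP luminescence (CellTiter-Glo), normalized to no-cell wells and DMSO (0%).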

[6] = target: Glutaminase kidney isoform, mitochondrial (Homo sapiens) (UniProt O94925); assay: qHTS for Inhibitors of Glutaminase (GLS): LOPAC Validation (AID 624146);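 note: glutamate product detected by oxidase and peroxidase coupled Amplex red fluorescence gain; series mostly up to about 46 µM; nearly all actives have a fitted effect of over 60% in size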
Glutaminase kidney isoform, mitochondrial (Homo sapiens), sequence (O94925 whole entry, looked up, canonical isoform): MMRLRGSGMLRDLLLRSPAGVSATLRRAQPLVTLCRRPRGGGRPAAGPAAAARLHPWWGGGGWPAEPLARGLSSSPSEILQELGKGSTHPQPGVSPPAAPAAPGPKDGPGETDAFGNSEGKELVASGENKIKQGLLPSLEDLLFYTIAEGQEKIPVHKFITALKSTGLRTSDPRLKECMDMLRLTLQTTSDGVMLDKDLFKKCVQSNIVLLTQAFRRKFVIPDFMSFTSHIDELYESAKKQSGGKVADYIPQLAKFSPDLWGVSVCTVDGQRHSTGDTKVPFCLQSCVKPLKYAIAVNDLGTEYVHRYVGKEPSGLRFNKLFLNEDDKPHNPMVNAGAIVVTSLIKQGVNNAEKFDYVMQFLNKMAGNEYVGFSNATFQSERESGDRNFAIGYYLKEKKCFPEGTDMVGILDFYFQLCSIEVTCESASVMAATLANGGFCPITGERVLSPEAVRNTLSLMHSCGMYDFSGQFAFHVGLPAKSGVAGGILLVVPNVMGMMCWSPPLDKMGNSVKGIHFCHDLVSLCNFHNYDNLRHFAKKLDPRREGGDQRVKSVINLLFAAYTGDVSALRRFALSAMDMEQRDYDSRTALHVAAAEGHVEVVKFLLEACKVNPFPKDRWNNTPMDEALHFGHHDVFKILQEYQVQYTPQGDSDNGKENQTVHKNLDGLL
Procedure, shortened: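 Two-point fluorescence kinetic (t0, 30 min RT) for hKGA; glutamate detected via glutamate oxidase–HRP–Amplex Red. Substrate: 1 mM L-glutamine solution; buffer 45 mM KH2PO4, pH 8.2.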

[7] = qHTS of Trypanosoma Brucei Inhibitors: LOPAC Validation (AID 624147)
Procedure, shortened: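 TbPYK + substrate in 50 mM TEA pH 7.2, 100 mM KCl, 10 mM MgCl2, 0.05% BSA, 0.01% Tween-20; cpd pinned; ADP 130 uM final; 45 min RT; Kinase-Glo Plus 10 min; luminescence endpoint.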

[8] = target: Glucagon-like peptide 1 receptor (Homo sapiens) (UniProt P43220); assay: qHTS of GLP-1 Receptor Agonists: LOPAC Validation (AID 624148);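 note: luminescence from a luciferase reporter switched on by cAMP; higher luminescence signal means agonism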
Glucagon-like peptide 1 receptor (Homo sapiens), sequence (P43220 whole entry, looked up): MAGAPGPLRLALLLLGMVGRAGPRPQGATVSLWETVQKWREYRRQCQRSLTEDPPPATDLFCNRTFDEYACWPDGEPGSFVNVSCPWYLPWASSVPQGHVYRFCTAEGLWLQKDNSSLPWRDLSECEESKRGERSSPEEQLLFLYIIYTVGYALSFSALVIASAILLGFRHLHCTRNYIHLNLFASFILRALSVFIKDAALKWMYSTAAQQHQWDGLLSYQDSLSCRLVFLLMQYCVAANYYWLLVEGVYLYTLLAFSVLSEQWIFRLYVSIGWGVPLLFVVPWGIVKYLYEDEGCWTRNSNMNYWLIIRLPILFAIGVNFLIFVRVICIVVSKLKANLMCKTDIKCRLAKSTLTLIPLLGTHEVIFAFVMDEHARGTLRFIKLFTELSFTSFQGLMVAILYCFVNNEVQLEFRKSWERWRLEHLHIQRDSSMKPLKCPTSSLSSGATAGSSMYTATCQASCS
Procedure, shortened: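 Agonism scored as increased luciferase luminescence driven by cAMP in HEK293 clones carrying GLP-1R. Cells settled 12 hours, received compound for 4-6 hr at 37 deg C, 5% CO2, and were read after 12 min detection reagent at RT.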

[9] = target: Retinoic acid receptor RXR-alpha (Homo sapiens) (UniProt P19793); assay: qHTS assay for small molecule antagonists of retinoid X receptor alpha signaling (AID 588546; active = well fitted inhibition curve with a large enough effect in the signal ratio, with a control signal flat, not every such curve was filed as active; the % refers to the signal ratio;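 note: cells stimulated with 9-cis-retinoic acid as agonist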); conditions: HEK293T RXRa-UAS-bla, beta-lactamase ratio, antagonist mode
Retinoic acid receptor RXR-alpha (Homo sapiens), sequence (P19793 whole entry, looked up): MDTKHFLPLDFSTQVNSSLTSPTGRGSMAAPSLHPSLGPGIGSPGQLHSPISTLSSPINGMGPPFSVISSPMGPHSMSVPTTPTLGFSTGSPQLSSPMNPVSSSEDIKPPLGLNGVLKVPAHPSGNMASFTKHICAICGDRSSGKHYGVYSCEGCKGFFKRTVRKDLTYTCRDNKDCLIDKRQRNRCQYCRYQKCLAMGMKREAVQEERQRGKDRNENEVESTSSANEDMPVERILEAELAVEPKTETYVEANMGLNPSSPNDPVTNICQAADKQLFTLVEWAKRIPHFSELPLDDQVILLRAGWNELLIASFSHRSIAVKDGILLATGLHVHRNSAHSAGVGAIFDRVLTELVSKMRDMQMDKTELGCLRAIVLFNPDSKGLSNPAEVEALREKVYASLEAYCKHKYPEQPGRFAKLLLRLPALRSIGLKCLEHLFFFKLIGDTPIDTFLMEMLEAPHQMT
Procedure, shortened: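 Beta-lactamase reporter inhibition, read as CCF4 fluorescence ratio (ex 405, em 460/530 nm) after 2 h at RT. HEK293T UAS-bla cells, 2500/well, were stimulated with 9-cis-RA at 500 or 100 nM final alongside test compound for 18 h at 37 C.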

[10] = target: Thyroid hormone receptor beta (Homo sapiens) (UniProt P10828); assay: qHTS assay for small molecule antagonists of thyroid hormone receptor beta signaling (AID 588547; active = well fitted inhibition curve with a large enough effect in the signal ratio, with a control signal flat, not every such curve was filed as active; the % refers to the signal ratio;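 note: cells stimulated with 0.4 nM T3 agonist during compound exposure; series mostly up to about 77 µM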); conditions: TR-UAS-bla HEK293, beta-lactamase ratio, antagonist mode, 18 h
Thyroid hormone receptor beta (Homo sapiens), sequence (P10828 whole entry, looked up): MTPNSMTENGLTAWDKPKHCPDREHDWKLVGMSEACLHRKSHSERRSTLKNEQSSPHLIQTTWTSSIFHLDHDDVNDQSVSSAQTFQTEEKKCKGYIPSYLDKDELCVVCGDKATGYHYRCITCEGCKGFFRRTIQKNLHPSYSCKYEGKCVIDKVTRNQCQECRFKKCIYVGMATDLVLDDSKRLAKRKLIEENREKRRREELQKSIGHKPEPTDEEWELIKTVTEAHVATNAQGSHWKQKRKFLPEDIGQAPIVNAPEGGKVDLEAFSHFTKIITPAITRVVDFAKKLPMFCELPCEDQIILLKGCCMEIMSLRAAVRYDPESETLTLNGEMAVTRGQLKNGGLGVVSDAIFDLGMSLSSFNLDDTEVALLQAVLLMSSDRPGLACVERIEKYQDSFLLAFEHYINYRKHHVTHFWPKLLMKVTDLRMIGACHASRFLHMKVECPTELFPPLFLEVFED
Procedure, shortened: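 Inhibition of T3-driven (0.4nM final) beta-lactamase reporter activity was measured over 0.59 nM to 92 uM compound after 18 h at 37 C. The cells were GripTite HEK293 TR-UAS-bla in charcoal/dextran-stripped serum, with CCF4 ratio read-out and IC50 from Hill fits.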

In the case of `CC(C)(C)NC(=O)[C@H]1CN(Cc2cccnc2)CCN1C[C@@H](O)C[C@@H](Cc1ccccc1)C(=O)N[C@H]1c2ccccc2C[C@H]1O`, the Potency [1] is reported as “inactive”, the Potency [2] is reported as “inactive” and the Potency [3] is reported as 36.1 µM (active). The Potency [4] was “inactive”.

For `CC=CC1=C(C(=O)O)N2C(=O)[C@H](NC(=O)[C@H](N)c3ccc(O)cc3)[C@@H]2SC1`, the Potency [1] was “inactive”, the Potency [2] was “inactive” and the outcome [5] was “inactive”. The Potency [3] was “inactive”.

With `C=C1C(=CC=C2CCC[C@]3(C)[C@@H]([C@H](C)C=C[C@H](C)C(C)C)CC[C@@H]23)C[C@@H](O)C[C@@H]1O` the Potency [2] was “inactive”.

In the case of `O=c1[nH]c(=O)n(C2CCCO2)cc1F` (stereo not drawn), the Potency [2] is reported as “inactive”, the outcome [5] is reported as “inactive” and the Potency [3] is reported as “inactive”. The Potency [4] was “inactive”.

With `C[C@H]1C[C@@H]2[C@@H]([C@@H](O)C[C@@]3(C)[C@H]2CC[C@]3(O)C(=O)CO)[C@@]2(C)C=CC(=O)C=C12` the Potency [1] was “inactive”, the Potency [2] was “inactive” and the outcome [5] was “inactive”. The Potency [3] was “inactive” and the Potency [4] was “inactive”.

For `COC(=O)C1=C(C)NC(C)=C(C(=O)OCCN2CCN(C(c3ccccc3)c3ccccc3)CC2)C1c1cccc([N+](=O)[O-])c1` (stereo not drawn), the Potency [1] was 3.98 µM (active) and the Potency [2] was “inactive”.

In the case of `Nc1ccn([C@@H]2CS[C@H](CO)O2)c(=O)n1`, the Potency [1] is reported as “inactive”, the Potency [2] is reported as “inactive” and the outcome [5] is reported as “inactive”. For the same compound, the Potency [3] was “inactive”.

For `Nc1ccc(S(=O)(=O)Nc2ncccn2)cc1`, the Potency [1] was “inactive”, the outcome [5] was “inactive” and the Potency [3] was 6.91 µM (active). The Potency [4] was “inactive”.

In the case of `COC(=O)C[C@](O)(CCCC(C)(C)O)C(=O)O[C@@H]1C(OC)=C[C@]23CCCN2CCc2cc4c(cc2[C@H]13)OCO4`, the Potency [1] is reported as “inactive”, the Potency [2] is reported as “inactive” and the outcome [5] is reported as “inactive”.

For `CC(=O)SC[C@@H](C)C(=O)N1CCC[C@H]1C(=O)N[C@@H](Cc1ccccc1)C(=O)O`, the Potency [2] was “inactive”.

For `Nc1ccn([C@@H]2O[C@H](CO)[C@H](O)C2(F)F)c(=O)n1`, the Potency [1] was “inactive”, the Potency [2] was “inactive” and the Potency [3] was “inactive”. The Potency [4] was 0.562 µM (active).

For `CN[C@H]1CCc2cc(OC)c(OC)c(OC)c2-c2ccc(OC)c(=O)cc21`, the Potency [1] was “inactive”.

For `O=c1c2ccccc2nc2n1CCc1c-2[nH]c2ccccc12`, the Potency [1] was “inactive”, the outcome [6] was “inactive” and the outcome [7] was “inactive”. For the same compound, the outcome [8] was “inactive”.

For `O=C(O)CCCc1c[nH]c2ccccc12`, the max response [9] was 6.54% and the activity change % (negative = inhibition) [10] was 3.26%.
